# High-throughput results as filed in PubChem.
# Pf Dd2 growth: qHTS Primary assay for Inhibitors of Plasmodium falciparum Dd2 growth in vitro. P. falciparum Dd2 growth, SYBR Green, 72 h. Potency, µM (series often up to 28.9 µM), without a hit: at the top dose activity, negative = inhibition, usual class: inhibitors. hit rate 4.3% among 120,000. AID 1347417, 2020; active = well fitted inhibition curve with a large enough effect;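 note: plate controls were DMSO vehicle for no effect and reference drug for full effect; nearly all actives have a fitted effect of over 65% in size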
#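 Readout: SYBR Green fluorescence, 485 nm excitation, 535 nm emission, after ~16 h lysis at 37C. Before that, Dd2-infected red cells (2.5% hematocrit) grew 72 h with compound, 29 uM top final concentration.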
# * = called active by the depositor; i = inactive; [ ] = another dose, or the depositor's remark. The full list was thinned out, with hits kept by preference. Potency is the fitted concentration of half-maximal effect.
SMILES,Pf Dd2 growth
COc1cccc(CN2CCn3c(nnc3[C@@H]3C[C@@H](O)CN3Cc3ccccc3)C2)c1,i
COc1cccc(NC(=O)Cn2cc(C(=O)c3ccc(F)cc3)c(=O)c3cc(OC)ccc32)c1,-8%
CCn1ccc(C(=O)NC2CCCN(c3cc(-c4ccc(OC)cc4)[nH]n3)C2)n1 (configuration not stated),-2%
COc1ccc(CN2CCN(c3nc4ccccc4o3)CC2CCO)c(F)c1 (configuration not stated),-8%
CCN(CC)c1cc(C)c2cc(NC(=O)c3ccc(OC)c(OC)c3)ccc2n1,-2%
COc1ccc(OCc2nc3ccccc3n2Cc2ccc(C(C)(C)C)cc2)cc1,11µM*
Cc1c(C(=O)OC2CCCCC2)[nH]c2c1C(=O)CC(c1ccccc1)C2 (configuration not stated),-16%
CC(C)C(Nc1nc(-c2ccncc2)nc2c1cnn2C)c1nccn1C (configuration not stated),-10%
C[C@@H]1C(=O)O[C@H]2[C@H]1CC[C@@]1(C)Cc3sc(NC(=O)c4ccc(F)c(Cl)c4)nc3[C@@H](C)[C@H]21,11µM*
O=C(CCCc1ccccc1)N1CCN(c2cc(-c3ccccc3)[nH]n2)CC1,i
COc1ccc(C(=O)NC(C(=O)NC(C)C(C)C)C2CCN(C(=O)c3ccc(C)cc3)CC2)cc1 (configuration not stated),2.5µM*
O=C(Cn1ccn2nc(-c3ccccc3)c(CO)c2c1=O)Nc1ccc2c(c1)OCCO2,-13%
Cc1cc2nc3n(c(=O)c2n1CC(=O)NCc1cccc(Br)c1)CCCCC3,-18%
Cn1cc(CN2CCN3CCCC3C2)c(-c2ccc(C3CCCCC3)cc2)n1 (configuration not stated),8.9µM*
CCN1c2cc(C(=O)Nc3ccc(C(=O)OC)cc3)ccc2C(=O)N2CCCCCC21 (configuration not stated),i
COCC(=O)N1CCN(C(=O)Nc2ccccc2)C[C@H]1C(=O)N[C@H](Cc1c[nH]c2ccccc12)C(N)=O,-25%
Cc1ccc(NC(=O)N(C)CC2CCOCC2)cc1F,-23%
Cc1cccc(C(=O)N2C[C@@H](COc3ccccc3)[C@H](C(N)=O)C2)n1,5%
C[C@@H](O)CNc1nccc(C2(c3ccccc3Cl)CCNCC2)n1,-11%
O=C(NCC1CCOCC1)[C@@H]1C[C@@H](c2ccc(F)cc2)N([S+](=O)([O-])c2cccnc2)C1,i
COc1ccc(N2CCN(CCCNC(=O)c3ccc4nc(N5CCCCC5)sc4c3)CC2)cc1,7%
O=C1CCCCC(C(=O)N2CCOCC2)N1 (configuration not stated),3%
CCC(CC)NC(=O)CC1CCCN(c2cnn(CCOC)c(=O)c2)C1 (configuration not stated),42%
Cc1ccc(C(=O)N2CCC(C(NC(=O)C(C)C)C(=O)NCC(C)C)CC2)cc1 (configuration not stated),i
CN(c1ccccc1)S(=O)(=O)C1CCS(=O)(=O)C1 (configuration not stated),3%
SMILES,Pf Dd2 growth
O=C(NCc1ccc(F)cc1)NC1CCc2nnc(C3CC3)n2CC1 (configuration not stated),i
COc1cccc(NC(=O)Cn2c(=O)n(Cc3ccc(C(=O)NCc4ccc(C)cc4)cc3)c(=O)c3ccccc32)c1,-25%
Cc1[nH]nc2c1C(c1ccccc1F)C(C#N)=C(N)O2 (configuration not stated),6%
Cc1cc(C)n(C2CN(C(=O)COc3ccc(Cl)cc3Cl)C2)n1,i
COC[C@@H]1CN(Cc2cnn(C)c2)C[C@H]1C(=O)N(C)C,14%
CCCc1ncncc1C(=O)N(CCO)Cc1nccn1C,-13%
CN(C)c1ccc(CNC(=O)C2CCN(S(=O)(=O)c3ccc4c(c3)oc(=O)n4C)CC2)cc1,15%
O=C1[C@H]2CN(Cc3ccc(F)cc3Cl)C[C@H]2C(=O)N1CCN1CCc2ccccc2C1,4µM*
COCCOC1CCOC2(CCN(S(=O)(=O)c3cn(C)cn3)CC2)C1 (configuration not stated),7%
CN(C)S(=O)(=O)N1C[C@@H](Oc2ccccc2)C[C@H]1C(=O)N1CCCC1,5%
CCOc1ccc(NCc2cccn2-c2nnc(N3CCC(C(=O)NCCc4ccc(OCC)c(OCC)c4)CC3)s2)cc1,6.3µM*
O=C(Nc1cccc(Br)c1)N1CC2CC(C1)[C@H]1CCCC(=O)N1C2 (some centres not stated),-15%
COc1ccc(C2C=C(c3ccccc3)Nc3nc(NC(=O)/C=C/c4ccc(F)cc4)nn32)cc1 (configuration not stated),13µM*
COc1ccc(C(=O)N2CCN(c3cc(-c4ccc(Cl)cc4)[nH]n3)CC2)cc1,i
COCCN(Cc1cnc(-c2cccc(C)c2)nc1)Cc1cccs1,-28%
CCC1(O)CCC12CCN(C(=O)c1cc(C)n(C)n1)CC2 (configuration not stated),-12%
O=C(c1cccc(Cn2cccn2)c1)N1CCOC(c2ccc(Cl)cc2)C1 (configuration not stated),3%
O=C(c1ccoc1)N1CCC2(CC1)CC(N(Cc1ccc(F)cc1)C1CC1)CCO2 (configuration not stated),13µM*
COC1C(=O)N(C2CCN(C(=O)Cc3c[nH]c4ccccc34)CC2)C12CCOCC2 (configuration not stated),-15%
C[C@@]1(O)CCN(Cc2cccc(OC(F)F)c2)C[C@@H]1O,3%
CC(C)NC(=O)[C@H]1CN2CCC1C[C@@H]2Cn1cc(CCO)nn1 (some centres not stated),i
COc1ccccc1NC(=O)c1c(NC(=O)c2ccco2)sc2c1CCC(C(C)(C)C)C2 (configuration not stated),-2%
Cc1ccc(CSc2nc3cccnc3n2Cc2ccc(C(=O)NC3CCCCC3)cc2)cc1,-16%
C=CCNC(=O)c1cnn2c1CN([S+](=O)([O-])c1c(C)noc1C)CC2,2%
Cc1cc(F)ccc1NC(=O)CCC1CCCN(C(=O)Cc2ccc3c(c2)OCO3)C1 (configuration not stated),-1%
SMILES,Pf Dd2 growth
COc1ccc(CN2CCn3c(nn(-c4ccc(F)cc4F)c3=O)C2)cc1,-1%
Cc1nc(C)c(CN2CCOC[C@H](Oc3ccc(S(C)(=O)=O)cc3)C2)s1,9%[44.1 µM]
COc1nc2nc(CCc3ccccc3)n(C)c2cc1Nc1ccncn1,-12%[44.1 µM]
CCOC(=O)c1cccc(NC(=O)N2CCC(CN3CCc4ccccc4C3)CC2)c1,-14%
Cc1cccc(CNC(=O)c2ccc3c(c2)N(C)C2CCCCN2C3=O)c1 (configuration not stated),4µM*
CC(C)C(=O)N1Cc2ccccc2CC2(CCCN(CC3CCOCC3)C2)C1 (configuration not stated),7.1µM*
Cc1ccc(Cn2ccn(Cc3cccc(C(F)(F)F)c3)c(=O)c2=O)cc1,i
Cc1cc(C[C@@H]2COC[C@@H]2NC(=O)Cc2c[nH]c(=O)n(C)c2=O)on1,-11%
COc1ccc(NC(=O)N2C[C@@H](F)C[C@H]2C(=O)N2CCc3ccccc3C2)c(C)c1,10%
COc1ccc(NC(=O)N[C@H]2C[C@@H](c3nc(-c4ccc(F)cc4)no3)N(C)C2)cc1,i
COc1ccnc(-c2nnc3ccc(N4CCN(C(=O)c5ccco5)CC4)nn23)c1,i
CCOc1ccc(C(=O)c2cn(Cc3ccc(Cl)cc3)c3cc(OC)c(OC)cc3c2=O)cc1,7.9µM*
Cn1nc(CN2CCSCC2)c2c(Cl)cccc21,i
CN(C)c1ccc(CN2CCn3c(nn(-c4cccc(Cl)c4)c3=O)C2)cc1,49%
